Our source for the composite z-score and z-score values is PubChem BioAssay.

For experiment [1], the system named is PRMT1 (protein arginine N-methyltransferase 1). Description: PRMT1 binders on small-molecule microarrays, primary screen, biochemical, small-molecule microarray, 635 nm fluorescence (AID 1088).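 Note: binding of Prmt1 protein to compounds spotted on small-molecule microarray slides.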 The settings on record: small-molecule microarray binding, higher = more signal.
Experiment [2] can be described thus: yeast growth modulation, basal conditions, primary screen, YJM789 clinical isolate, OD600, 24 h (AID 1089).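 Note: growth of clinical yeast isolate S. cerevisiae YJM 789 seeded 1000 cells per well; test concentration not given here.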 The settings on record: S. cerevisiae YJM789 growth, higher = more signal, called active from +8 up or from −8 down.
The nature of experiment [3]: fission yeast growth modulation, primary screen, strain 972, OD600, 24 h, no modulator (AID 1090).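 Note: basal condition with compound alone and no growth modifier present; test concentration not given here.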 The settings on record: S. pombe 972 growth, higher = more signal, called active from +8 up or from −8 down.
Experiment [4] in a line: S. cerevisiae growth modulation with rapamycin, primary screen, strain BY4716, OD600, 96 h (AID 1091). Note: test concentration not given here. The settings on record: higher = more signal, called active from +8 up or from −8 down.
Experiment [5] has as its target Torsin-1A-interacting protein 2 (Homo sapiens) (UniProt Q8NFQ8). Description: LULL1 binders on small-molecule microarray, primary screen, cell lysate, human LULL1 lysate, 635/667 nm fluorescence (AID 1092).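 Note: probe is lysate of COS7 cells overexpressing human LULL1; score merges per-feature 667 nm fluorescence with signal-to-noise.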 The settings on record: hLULL1 lysate binding, 635 nm fluorescence, higher = more signal.
Experiment [6] is described as follows: E. coli growth modulation, two-sided OD650, primary screen, E. coli filamentation project, strain DRC41, 24 h (AID 1093).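 Note: MC1000 strain lacking acrAB efflux and sulA so SOS filamentation is blocked; test concentration not given here.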 Conditions: OD650, 24 h, higher = more signal, called active from +8 up or from −8 down.
The nature of experiment [7]: small-molecule microarray binders of probe aLefty2, primary screen, biochemical, biotinylated probe, 635/667 nm fluorescence (AID 1094).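 Note: score merges spot fluorescence near 667 nm with spot signal-to-noise ratio.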 The settings on record: higher = more signal.
The test system of experiment [8] is Noggin (protein binding on small-molecule microarray). Description: Noggin binders on small-molecule microarray, primary screen, biochemical, 635/667 nm fluorescence (AID 1095).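 Note: score merges 667 nm feature fluorescence with signal to noise over triplicate slides.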 The settings on record: 635 nm fluorescence, higher = more signal.
The target of experiment [9] is Neurogenic locus notch homolog protein 3 (Homo sapiens) (UniProt Q9UM47). Description: NOTCH3 binders on small-molecule microarray, primary screen, biochemical, 635/667 nm fluorescence (AID 1096). Conditions: NOTCH3 binding, 635 nm fluorescence, higher = more signal.
Experiment [10] is described as follows: small-molecule microarray binders of probe aEGFR, primary screen, biochemical, biotinylated probe, 635/667 nm fluorescence (AID 1097).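 Note: probe is a biotinylated anti-EGFR antibody binding compounds printed on slides; score combines fluorescence near 667 nm and signal to noise of each spot.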 The settings on record: higher = more signal.
In experiment [11] the test system is Plasmodium falciparum Sir2 (PF13_0152, Sir2A). Nature of the experiment: pfSir2 binders on small-molecule microarrays, primary screen, biochemical, small-molecule microarray, 635 nm fluorescence (AID 1098).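 Note: score merges spot fluorescence intensity with its signal-to-noise ratio.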 Conditions: small-molecule microarray binding, fluorescence 635 nm; higher = more signal.
Experiment [12] can be described thus: small-molecule microarray binders of probe aDKK1, primary screen, biochemical, biotinylated probe, 635/667 nm fluorescence (AID 1099).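 Note: score merges 667nm spot fluorescence with signal to noise across triplicate slides; reference of the scale not given here.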 Conditions: higher = more signal.
Experiment [13] is described as follows: small-molecule microarray binders of probe aCHRDL2, primary screen, biochemical, biotinylated probe, 635/667 nm fluorescence (AID 1100). The settings on record: higher = more signal.
Experiment [14] is described as follows: splicing luciferase reporter signal modulators, primary screen, spliceosome inhibition project, cell-based, HEK293, splice +/- reporter (AID 1101).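 Note: HEK293 cells carrying a splicing-competent luciferase reporter gene; test concentration not given here.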 Conditions: luminescence, 24 h, higher = more signal, called active from +8 up or from −8 down. (Reporter assays use an easily measured gene product as a stand-in for the process of interest.)
For experiment [15], the target named is Fibroblast growth factor 10 (Homo sapiens) (UniProt O15520). Description: FGF10 binders on small-molecule microarrays, primary screen, biochemical, small-molecule microarray, 635 nm fluorescence (AID 1102). The settings on record: FGF10 binding, fluorescence 635 nm, higher = more signal.
In experiment [16] the test system is glycogen synthase kinase-3 (GSK3A per assay name; protocol says GSK3B). Nature of the experiment: GSK3 binders on small-molecule microarrays, primary screen, biochemical, small-molecule microarray, 635 nm fluorescence, GSK3A (AID 1103). Note: the record names both GSK3A and GSK3B. The settings on record: small-molecule microarray binding, fluorescence 635 nm; higher = more signal.
Experiment [17] concerns the target Epidermal growth factor receptor (Homo sapiens) (UniProt P00533). Description: EGFR binders on small-molecule microarrays, primary screen, biochemical, small-molecule microarray, 635 nm fluorescence (AID 1104).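 Note: score merges 667 nm emission intensity with spot signal to noise over triplicate slides.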 The settings on record: EGFR binding, higher = more signal.
Experiment [18] concerns the target Follistatin-related protein 3 (Homo sapiens) (UniProt O95633). Nature of the experiment: FSTL3 binders on small-molecule microarrays, primary screen, biochemical, small-molecule microarray, 635 nm fluorescence (AID 1105).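 Note: score merges emission near 667 nm and signal to noise per printed spot across three slides.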 Conditions: FSTL3 binding, higher = more signal.
In experiment [19] the target is Dickkopf-related protein 1 (Homo sapiens) (UniProt O94907). Nature of the experiment: DKK1 binders on small-molecule microarrays, primary screen, biochemical, small-molecule microarray, 635 nm fluorescence scan (AID 1106).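 Note: score merges emission near 667 nm with signal to noise over three replicate slides.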 The settings on record: DKK1 binding, higher = more signal.
The subject of experiment [20] is Inhibin beta A chain (activin A). Nature of the experiment: INHBA (activin A) binders on microarrays, primary screen, biochemical, small-molecule microarray, 635 nm fluorescence scan (AID 1107).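 Note: mouse activin A protein probed at 4.33 µg/mL on printed slides; score merges bound-protein fluorescence near 667 nm with spot signal-to-noise.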 Conditions: small-molecule microarray binding, higher = more signal.

Activity calls are given as the source filed them.

Sequence of Follistatin-related protein 3 (Homo sapiens) (O95633 whole entry, looked up): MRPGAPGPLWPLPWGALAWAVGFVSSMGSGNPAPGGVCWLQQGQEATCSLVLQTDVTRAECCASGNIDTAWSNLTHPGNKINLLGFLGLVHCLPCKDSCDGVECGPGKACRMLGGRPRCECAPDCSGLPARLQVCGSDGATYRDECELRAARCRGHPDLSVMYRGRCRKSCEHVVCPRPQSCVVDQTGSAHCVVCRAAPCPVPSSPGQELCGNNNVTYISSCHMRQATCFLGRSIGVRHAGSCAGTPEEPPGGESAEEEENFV
Sequence of Dickkopf-related protein 1 (Homo sapiens) (O94907 whole entry, looked up): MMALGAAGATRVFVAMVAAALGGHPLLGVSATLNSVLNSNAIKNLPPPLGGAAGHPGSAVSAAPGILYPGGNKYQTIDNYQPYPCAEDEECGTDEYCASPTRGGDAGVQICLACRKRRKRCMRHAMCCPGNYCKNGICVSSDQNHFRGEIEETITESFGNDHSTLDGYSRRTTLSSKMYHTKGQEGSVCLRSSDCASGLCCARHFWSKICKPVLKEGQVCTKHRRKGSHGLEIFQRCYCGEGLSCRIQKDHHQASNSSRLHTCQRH
Sequence of Epidermal growth factor receptor (Homo sapiens) (P00533 whole entry, looked up): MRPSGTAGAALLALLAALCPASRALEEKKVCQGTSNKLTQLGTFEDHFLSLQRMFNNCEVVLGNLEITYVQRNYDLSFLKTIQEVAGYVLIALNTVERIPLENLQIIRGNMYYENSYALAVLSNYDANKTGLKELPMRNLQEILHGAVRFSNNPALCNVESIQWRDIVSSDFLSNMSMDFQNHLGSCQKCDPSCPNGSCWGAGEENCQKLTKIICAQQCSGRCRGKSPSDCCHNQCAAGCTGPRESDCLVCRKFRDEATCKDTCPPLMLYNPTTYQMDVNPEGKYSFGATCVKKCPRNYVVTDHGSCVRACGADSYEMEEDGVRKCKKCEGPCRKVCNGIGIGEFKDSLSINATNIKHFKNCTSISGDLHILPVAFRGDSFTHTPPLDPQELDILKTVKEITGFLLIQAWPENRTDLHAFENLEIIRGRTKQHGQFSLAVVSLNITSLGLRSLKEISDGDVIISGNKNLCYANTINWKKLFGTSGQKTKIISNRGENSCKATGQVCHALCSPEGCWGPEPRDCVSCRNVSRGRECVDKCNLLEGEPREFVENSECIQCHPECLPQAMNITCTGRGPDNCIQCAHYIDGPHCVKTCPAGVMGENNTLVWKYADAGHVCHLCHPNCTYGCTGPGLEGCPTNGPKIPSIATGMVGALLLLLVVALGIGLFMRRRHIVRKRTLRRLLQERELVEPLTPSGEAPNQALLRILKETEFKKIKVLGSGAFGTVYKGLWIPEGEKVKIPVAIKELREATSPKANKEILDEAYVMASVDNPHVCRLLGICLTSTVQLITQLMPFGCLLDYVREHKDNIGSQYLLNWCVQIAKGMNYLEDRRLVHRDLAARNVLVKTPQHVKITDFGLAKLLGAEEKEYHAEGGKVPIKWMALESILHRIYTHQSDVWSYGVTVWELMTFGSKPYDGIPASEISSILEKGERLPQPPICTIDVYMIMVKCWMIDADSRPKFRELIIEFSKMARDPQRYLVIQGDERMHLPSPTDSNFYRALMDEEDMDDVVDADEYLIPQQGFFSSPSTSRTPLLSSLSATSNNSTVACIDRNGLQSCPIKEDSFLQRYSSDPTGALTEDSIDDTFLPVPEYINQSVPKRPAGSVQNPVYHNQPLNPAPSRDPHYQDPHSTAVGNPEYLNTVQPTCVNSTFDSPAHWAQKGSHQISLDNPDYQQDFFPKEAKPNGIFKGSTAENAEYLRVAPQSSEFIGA
Sequence of Torsin-1A-interacting protein 2 (Homo sapiens) (Q8NFQ8 whole entry, looked up): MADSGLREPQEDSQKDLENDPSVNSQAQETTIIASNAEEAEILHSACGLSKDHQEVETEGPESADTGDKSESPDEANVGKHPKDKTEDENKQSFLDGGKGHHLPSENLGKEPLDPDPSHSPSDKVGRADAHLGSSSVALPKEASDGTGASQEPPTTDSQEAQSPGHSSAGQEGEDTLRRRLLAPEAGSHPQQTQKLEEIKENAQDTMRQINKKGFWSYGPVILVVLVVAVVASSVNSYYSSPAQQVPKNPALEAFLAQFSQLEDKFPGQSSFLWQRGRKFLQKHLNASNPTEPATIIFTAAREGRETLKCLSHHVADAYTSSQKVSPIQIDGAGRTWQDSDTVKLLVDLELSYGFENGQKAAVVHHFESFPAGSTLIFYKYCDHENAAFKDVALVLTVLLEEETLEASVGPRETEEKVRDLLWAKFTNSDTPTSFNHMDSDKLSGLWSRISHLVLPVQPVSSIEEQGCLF
Sequence of Neurogenic locus notch homolog protein 3 (Homo sapiens) (Q9UM47 whole entry, looked up): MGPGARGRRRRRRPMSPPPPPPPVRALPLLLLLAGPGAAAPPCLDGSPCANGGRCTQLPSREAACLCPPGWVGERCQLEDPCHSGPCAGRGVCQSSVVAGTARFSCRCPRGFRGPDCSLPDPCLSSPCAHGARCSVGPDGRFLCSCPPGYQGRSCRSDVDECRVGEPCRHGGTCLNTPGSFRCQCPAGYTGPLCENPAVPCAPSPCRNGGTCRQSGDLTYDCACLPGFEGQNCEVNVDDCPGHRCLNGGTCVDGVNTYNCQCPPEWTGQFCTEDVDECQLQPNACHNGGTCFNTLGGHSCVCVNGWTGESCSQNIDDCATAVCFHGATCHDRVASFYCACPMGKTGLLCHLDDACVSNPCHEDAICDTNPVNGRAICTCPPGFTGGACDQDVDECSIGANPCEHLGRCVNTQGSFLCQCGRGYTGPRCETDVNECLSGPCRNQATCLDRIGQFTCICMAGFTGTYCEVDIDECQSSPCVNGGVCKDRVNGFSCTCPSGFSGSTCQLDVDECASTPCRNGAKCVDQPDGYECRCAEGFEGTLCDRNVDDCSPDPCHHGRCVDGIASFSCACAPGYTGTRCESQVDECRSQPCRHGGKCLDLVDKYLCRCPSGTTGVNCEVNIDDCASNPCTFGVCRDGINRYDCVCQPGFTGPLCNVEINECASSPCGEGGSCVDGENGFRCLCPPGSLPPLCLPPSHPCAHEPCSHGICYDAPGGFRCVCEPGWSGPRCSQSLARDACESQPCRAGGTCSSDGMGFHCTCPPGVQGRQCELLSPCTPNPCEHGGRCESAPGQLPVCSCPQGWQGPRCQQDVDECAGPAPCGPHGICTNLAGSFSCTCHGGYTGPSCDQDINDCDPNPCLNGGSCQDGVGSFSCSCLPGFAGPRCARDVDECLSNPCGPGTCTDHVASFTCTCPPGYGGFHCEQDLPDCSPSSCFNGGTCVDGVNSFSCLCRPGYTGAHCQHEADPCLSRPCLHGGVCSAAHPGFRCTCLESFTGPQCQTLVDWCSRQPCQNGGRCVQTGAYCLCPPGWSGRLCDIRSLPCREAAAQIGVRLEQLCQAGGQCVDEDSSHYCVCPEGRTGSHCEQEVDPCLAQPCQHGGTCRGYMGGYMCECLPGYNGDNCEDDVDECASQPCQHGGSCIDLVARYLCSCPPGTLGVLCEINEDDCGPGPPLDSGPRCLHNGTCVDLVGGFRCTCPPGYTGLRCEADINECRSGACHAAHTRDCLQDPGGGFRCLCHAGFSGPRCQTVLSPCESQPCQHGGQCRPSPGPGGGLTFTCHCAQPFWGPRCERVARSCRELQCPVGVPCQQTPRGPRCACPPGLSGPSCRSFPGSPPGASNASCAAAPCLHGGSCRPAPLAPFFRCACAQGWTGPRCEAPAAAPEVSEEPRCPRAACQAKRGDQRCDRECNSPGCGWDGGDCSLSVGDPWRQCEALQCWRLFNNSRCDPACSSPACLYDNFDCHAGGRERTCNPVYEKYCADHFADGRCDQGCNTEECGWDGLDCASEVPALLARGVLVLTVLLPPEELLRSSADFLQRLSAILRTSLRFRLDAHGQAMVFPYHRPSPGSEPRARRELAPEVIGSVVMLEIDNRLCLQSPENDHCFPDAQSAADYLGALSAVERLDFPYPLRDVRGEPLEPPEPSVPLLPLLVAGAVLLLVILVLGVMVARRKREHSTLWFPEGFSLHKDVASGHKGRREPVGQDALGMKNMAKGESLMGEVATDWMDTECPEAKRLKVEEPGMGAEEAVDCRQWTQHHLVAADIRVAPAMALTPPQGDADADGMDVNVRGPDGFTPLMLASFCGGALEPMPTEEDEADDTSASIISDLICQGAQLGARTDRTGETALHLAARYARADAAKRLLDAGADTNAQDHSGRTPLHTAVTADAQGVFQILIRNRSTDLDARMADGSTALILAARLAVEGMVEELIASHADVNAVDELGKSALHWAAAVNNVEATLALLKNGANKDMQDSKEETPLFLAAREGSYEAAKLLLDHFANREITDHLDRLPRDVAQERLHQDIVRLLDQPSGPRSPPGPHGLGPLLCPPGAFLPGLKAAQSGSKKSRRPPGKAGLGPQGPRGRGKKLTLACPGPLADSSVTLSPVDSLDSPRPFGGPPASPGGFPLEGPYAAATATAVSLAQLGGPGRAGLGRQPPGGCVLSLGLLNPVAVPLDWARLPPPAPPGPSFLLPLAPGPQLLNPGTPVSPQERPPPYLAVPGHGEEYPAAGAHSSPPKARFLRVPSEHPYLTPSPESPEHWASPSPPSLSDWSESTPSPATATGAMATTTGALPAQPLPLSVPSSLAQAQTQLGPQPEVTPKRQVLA
Sequence of Fibroblast growth factor 10 (Homo sapiens) (O15520 whole entry, looked up): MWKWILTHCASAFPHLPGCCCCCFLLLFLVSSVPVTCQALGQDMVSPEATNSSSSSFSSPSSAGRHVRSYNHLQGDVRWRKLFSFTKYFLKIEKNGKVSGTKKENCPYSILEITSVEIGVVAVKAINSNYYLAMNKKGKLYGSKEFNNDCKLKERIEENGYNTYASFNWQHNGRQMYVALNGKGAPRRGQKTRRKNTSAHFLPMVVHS

As to `C#C[C@H](O[Si](C#Cc1ccccc1)(C(C)C)C(C)C)c1ccccc1`, the composite z-score in experiment [1] is 0.0132; in experiment [5], 0.504; in experiment [7] it was -0.279; in experiment [8] it was -0.251; in [9], -0.406; in experiment [10] it was -0.25. Moreover, the composite z-score was 2.08 in [11]; -0.156 in experiment [12]; 0.104 in experiment [13]; 0.0189 in [15]; -0.75 in experiment [16]; -0.765 in experiment [17]. Besides, the results for the composite z-score in experiment [18], in [19] and in [20] were -0.643, -0.854 and 0.0677, respectively. For the same compound, the z-score in experiment [2] is -22.2 (active); in experiment [3], -20.1 (active); in experiment [4], -2.8 (inactive); in experiment [6] it was -0.227 (inactive); in [14] it was -0.647 (inactive).
With `CN(C)CCCC[C@@H]1NC(=O)[C@@H]2C[C@H](C(=O)O)[C@H](c3ccc(O)cc3)N2C1=O`, the composite z-score in experiment [1] is 1.41; in [5], 0.728; in [7] it was -0.153; in experiment [8], 1.01; in experiment [9], 0.385; in experiment [10], -0.0605. Moreover, the composite z-score is 0.902 in experiment [11]; -0.005 in experiment [12]; -0.222 in [13]; 0.857 in experiment [15]; 1.21 in [16]; 0.737 in experiment [17]. For the same compound, the composite z-score in [18] was 0.928; in experiment [19], 1.68; in [20], 0.293. Further, the z-score in experiment [2] was -0.937 (inactive); in experiment [3], -1.04 (inactive); in experiment [4], -0.587 (inactive); in experiment [6], 2.71 (inactive); in experiment [14] it was -2.22 (inactive).
Turning to `C=CCC(OC(C)=O)[C@@H]1[C@@H](N(Cc2ccc(-c3ccccc3)cc2)C(=O)c2ccc(-c3ccccc3)cc2)c2cc(OCCCO)ccc2N1C(=O)Cc1ccc(OC)cc1` (stereo not given in full), the composite z-score in experiment [1] is -0.22; in experiment [5], 0.669; in [7] it was -0.0096; in [8] it was -0.0508; in [9] it was -0.0122; in experiment [10], -0.0994. Also, the composite z-score was -0.322 in experiment [11]; 0.0651 in experiment [12]; 0.026 in experiment [13]; 0.035 in experiment [15]; -0.0305 in [16]; -0.25 in experiment [17]. Besides, the composite z-score in [18] was 0.491; in experiment [19] it was -0.345; in experiment [20], 1.28. Moreover, the z-score is -0.809 (inactive) in experiment [2]; 0.202 (inactive) in experiment [3]; -0.253 (inactive) in experiment [4]; -0.685 (inactive) in experiment [6]; -0.792 (inactive) in experiment [14].
In the case of `COC(=O)Cn1c(C(=O)N2CCCC2)cc2c1C[C@H]1CN(C(=O)c3ccccc3)[C@@](Cc3ccccc3)(C(=O)OC)[C@@H]21`, the composite z-score is -0.257 in experiment [1]; 2.52 in [5]; 0.302 in [7]; -0.455 in experiment [8]; 0.74 in [9]; 0.168 in experiment [10]. In addition, the composite z-score in experiment [11] is 0.473; in experiment [12], 0.789; in experiment [13], 1.09; in [15], 0.0175; in [16] it was -0.838; in [17] it was -0.282. Further, the results for the composite z-score in experiment [18], in experiment [19] and in experiment [20] were 0.105, -0.837 and 0.632, respectively. Moreover, the z-score in [2] is 0.316 (inactive); in experiment [3] it was 1.23 (inactive); in [4] it was 0.651 (inactive); in experiment [6] it was 0.214 (inactive); in experiment [14], 0.309 (inactive).
With `COc1ccc([Si](C)(C)[C@H]2[C@H](CC(=O)N3Cc4ccccc4C[C@H]3CO)O[C@@]3(C(=O)N(Cc4cccc(N5CCOC5=O)c4)c4ccccc43)[C@@H]2C)cc1`, the composite z-score in experiment [1] is 1.34; in experiment [5] it was 0.662; in experiment [7] it was 0.0939; in [8] it was 1.22; in experiment [9] it was 0.932; in experiment [10], -0.0169. For the same compound, the composite z-score is 1.1 in [11]; -0.158 in experiment [12]; 0.0765 in experiment [13]; 0.701 in experiment [15]; 0.461 in [16]; 1.13 in experiment [17]. Also, the composite z-score is 1.24 in experiment [18], 1 in [19] and 0.923 in [20]. The z-score in [2] is -0.541 (inactive); in experiment [3] it was 0.319 (inactive); in experiment [4], 0.18 (inactive); in [6], 1.4 (inactive); in experiment [14], -1.07 (inactive).
